Data: the supplement of paper PMC10849652
Of roughly 7,900 targets only a part is listed; those with a hit were picked by preference. About 0.6% of all pairs of compound and target were hits. Unmarked numbers belong to inactive results.

Experiments:
Test in all cases: log2 fold change, soluble protein after heating vs DMSO (PISA); higher = thermal stabilisation; K562 cells, 10 uM, 30 min; active = over 0.2 and 3.5 SD of the protein, either way, in both replicates (recomputed)
[1] = compound: COC1=CC=C(C=C1)CN2C=CC3=C2C=C(C=C3)C(=O)NO
Summary of the method: (§1)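 Soluble protein was defined as the supernatant after 21,000xg for 90 min. It came from K562 cells at 2×10^6 cells/mL given 10 μM compound for 30 min, heated in aliquots for 3 min across 48°C-58°C, pooled, and extracted in PBS with 0.5% NP-40 at 4°C, and was quantified by TMTpro 16plex LC-MS/MS with equalised channel sums. Thermal stability against control samples, from duplicates, is reported as log2 fold change.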

filanesib = compound: CON(C)C(=O)N1N=C(c2cc(F)ccc2F)S[C@@]1(CCCN)c1ccccc1 [filanesib]
Summary of the method: as §1

zotarolimus = compound: CO[C@H]1C[C@@H]2CC[C@@H](C)[C@@](O)(O2)C(=O)C(=O)N2CCCC[C@H]2C(=O)O[C@H]([C@H](C)C[C@@H]2CC[C@H](n3cnnn3)[C@H](OC)C2)CC(=O)[C@H](C)/C=C(\C)[C@@H](O)[C@@H](OC)C(=O)[C@H](C)C[C@H](C)/C=C/C=C/C=C/1C [zotarolimus]
Summary of the method: as §1

idasanutlin = compound: COc1cc(C(=O)O)ccc1NC(=O)[C@@H]1N[C@@H](CC(C)(C)C)[C@](C#N)(c2ccc(Cl)cc2F)[C@H]1c1cccc(Cl)c1F [idasanutlin]
Summary of the method: as §1

alisertib = compound: COc1cc(Nc2ncc3c(n2)-c2ccc(Cl)cc2C(c2c(F)cccc2OC)=NC3)ccc1C(=O)O [alisertib]
Summary of the method: as §1

[2] = compound: COc1cc2nc(-c3cc(F)ccc3O)nc(N[C@@H]3CNC[C@H]3C(C)(C)O)c2cc1OC
Summary of the method: as §1

gefitinib = compound: COc1cc2ncnc(Nc3ccc(F)c(Cl)c3)c2cc1OCCCN1CCOCC1 [gefitinib]
Summary of the method: as §1

[3] = compound: COc1cccc2cc(-c3nc([C@H]4CC[C@H](C(=O)O)CC4)n4ncnc(N)c34)[nH]c12
Summary of the method: as §1

lapatinib = compound: CS(=O)(=O)CCNCc1ccc(-c2ccc3ncnc(Nc4ccc(OCc5cccc(F)c5)c(Cl)c4)c3c2)o1 [lapatinib]
Summary of the method: as §1

pictilisib = compound: CS(=O)(=O)N1CCN(Cc2cc3nc(-c4cccc5[nH]ncc45)nc(N4CCOCC4)c3s2)CC1 [pictilisib]
Summary of the method: as §1

[4] = compound: CS(=O)(=O)c1ccc(-c2cnc(N)c(C(=O)Nc3ccccc3)n2)cc1
Summary of the method: as §1

crizotinib = compound: C[C@@H](Oc1cc(-c2cnn(C3CCNCC3)c2)cnc1N)c1c(Cl)ccc(F)c1Cl [crizotinib]
Summary of the method: as §1

[5] = compound: C[C@@H]1COCCN1C2=NC(=NC(=C2)C3(CC3)S(=O)(=O)C)C4=C5C=CNC5=CC=C4
Summary of the method: as §1

[6] = compound: C[C@H](C1=CC=C(C=C1)C(=O)NC2=C3C=CNC3=NC=C2)N
Summary of the method: as §1

duvelisib = compound: C[C@H](Nc1ncnc2nc[nH]c12)c1cc2cccc(Cl)c2c(=O)n1-c1ccccc1 [duvelisib]
Summary of the method: as §1

gandotinib = compound: Cc1cc(Nc2cc(CN3CCOCC3)c3nc(C)c(Cc4ccc(Cl)cc4F)n3n2)n[nH]1 [gandotinib]
Summary of the method: as §1

tozasertib = compound: Cc1cc(Nc2cc(N3CCN(C)CC3)nc(Sc3ccc(NC(=O)C4CC4)cc3)n2)n[nH]1 [tozasertib]
Summary of the method: as §1

[7] = compound: Cc1cc(SCc2sc(-c3ccc(C(F)(F)F)cc3)nc2C)ccc1OCC(=O)O
Summary of the method: as §1

doramapimod = compound: Cc1ccc(-n2nc(C(C)(C)C)cc2NC(=O)Nc2ccc(OCCN3CCOCC3)c3ccccc23)cc1 [doramapimod]
Summary of the method: as §1

ispinesib = compound: Cc1ccc(C(=O)N(CCCN)[C@@H](c2nc3cc(Cl)ccc3c(=O)n2Cc2ccccc2)C(C)C)cc1 [ispinesib]
Summary of the method: as §1

UniProt P05114, sequence (P05114 whole entry, looked up): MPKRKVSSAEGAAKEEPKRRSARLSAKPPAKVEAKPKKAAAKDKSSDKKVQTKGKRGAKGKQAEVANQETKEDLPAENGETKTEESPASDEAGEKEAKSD
UniProt Q8TEQ6, sequence (Q8TEQ6 whole entry, looked up): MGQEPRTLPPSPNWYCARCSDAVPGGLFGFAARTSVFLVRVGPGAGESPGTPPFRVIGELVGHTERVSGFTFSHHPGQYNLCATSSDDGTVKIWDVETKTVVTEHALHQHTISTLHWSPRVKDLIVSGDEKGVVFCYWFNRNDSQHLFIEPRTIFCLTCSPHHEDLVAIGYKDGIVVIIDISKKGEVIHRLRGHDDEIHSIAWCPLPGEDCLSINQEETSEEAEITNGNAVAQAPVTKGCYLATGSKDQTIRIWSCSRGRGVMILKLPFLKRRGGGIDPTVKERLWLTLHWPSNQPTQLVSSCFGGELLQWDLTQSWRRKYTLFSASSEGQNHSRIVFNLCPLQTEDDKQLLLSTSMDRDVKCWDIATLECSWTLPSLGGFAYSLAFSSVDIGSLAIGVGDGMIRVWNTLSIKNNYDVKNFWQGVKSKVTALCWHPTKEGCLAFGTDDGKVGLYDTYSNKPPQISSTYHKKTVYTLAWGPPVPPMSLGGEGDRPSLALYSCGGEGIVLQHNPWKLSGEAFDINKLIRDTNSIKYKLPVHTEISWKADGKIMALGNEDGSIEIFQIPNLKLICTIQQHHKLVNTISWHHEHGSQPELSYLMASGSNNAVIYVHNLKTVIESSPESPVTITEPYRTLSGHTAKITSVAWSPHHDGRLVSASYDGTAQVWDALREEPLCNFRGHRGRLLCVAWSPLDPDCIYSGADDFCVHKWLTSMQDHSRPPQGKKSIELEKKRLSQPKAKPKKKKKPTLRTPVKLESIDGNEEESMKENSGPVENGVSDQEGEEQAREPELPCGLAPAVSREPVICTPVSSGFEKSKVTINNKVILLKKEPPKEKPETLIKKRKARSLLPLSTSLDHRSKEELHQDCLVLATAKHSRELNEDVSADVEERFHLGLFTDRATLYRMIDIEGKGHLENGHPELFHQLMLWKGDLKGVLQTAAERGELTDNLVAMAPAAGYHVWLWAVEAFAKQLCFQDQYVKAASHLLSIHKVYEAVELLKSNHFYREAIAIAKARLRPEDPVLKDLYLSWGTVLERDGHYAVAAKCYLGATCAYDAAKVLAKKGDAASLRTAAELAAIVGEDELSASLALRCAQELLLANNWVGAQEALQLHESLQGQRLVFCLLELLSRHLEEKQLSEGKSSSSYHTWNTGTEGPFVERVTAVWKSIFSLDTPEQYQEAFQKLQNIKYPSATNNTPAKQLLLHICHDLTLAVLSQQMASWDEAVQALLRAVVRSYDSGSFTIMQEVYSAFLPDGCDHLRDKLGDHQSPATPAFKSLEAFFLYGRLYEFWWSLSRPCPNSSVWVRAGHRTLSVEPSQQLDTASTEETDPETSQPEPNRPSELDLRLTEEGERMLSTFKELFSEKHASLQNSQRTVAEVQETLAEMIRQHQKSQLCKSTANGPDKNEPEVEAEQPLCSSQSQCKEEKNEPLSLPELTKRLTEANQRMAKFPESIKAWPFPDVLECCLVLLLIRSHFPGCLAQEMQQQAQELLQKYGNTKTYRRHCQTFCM
UniProt Q8N2G8, sequence (Q8N2G8 whole entry, looked up): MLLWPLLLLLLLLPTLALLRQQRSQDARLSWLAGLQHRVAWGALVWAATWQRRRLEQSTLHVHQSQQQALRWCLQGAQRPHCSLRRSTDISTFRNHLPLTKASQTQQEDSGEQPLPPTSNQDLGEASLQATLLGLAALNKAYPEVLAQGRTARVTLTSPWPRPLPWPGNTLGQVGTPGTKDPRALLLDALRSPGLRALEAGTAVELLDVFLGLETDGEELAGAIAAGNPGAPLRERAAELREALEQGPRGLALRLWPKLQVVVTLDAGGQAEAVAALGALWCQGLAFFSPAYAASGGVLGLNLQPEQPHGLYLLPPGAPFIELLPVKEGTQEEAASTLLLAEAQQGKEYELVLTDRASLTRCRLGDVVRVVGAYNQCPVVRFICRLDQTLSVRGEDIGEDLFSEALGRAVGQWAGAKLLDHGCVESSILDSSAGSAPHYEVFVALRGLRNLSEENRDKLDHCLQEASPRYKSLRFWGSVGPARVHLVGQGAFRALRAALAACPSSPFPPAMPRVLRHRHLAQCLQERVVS
UniProt Q8NCW6, sequence (Q8NCW6 whole entry, looked up): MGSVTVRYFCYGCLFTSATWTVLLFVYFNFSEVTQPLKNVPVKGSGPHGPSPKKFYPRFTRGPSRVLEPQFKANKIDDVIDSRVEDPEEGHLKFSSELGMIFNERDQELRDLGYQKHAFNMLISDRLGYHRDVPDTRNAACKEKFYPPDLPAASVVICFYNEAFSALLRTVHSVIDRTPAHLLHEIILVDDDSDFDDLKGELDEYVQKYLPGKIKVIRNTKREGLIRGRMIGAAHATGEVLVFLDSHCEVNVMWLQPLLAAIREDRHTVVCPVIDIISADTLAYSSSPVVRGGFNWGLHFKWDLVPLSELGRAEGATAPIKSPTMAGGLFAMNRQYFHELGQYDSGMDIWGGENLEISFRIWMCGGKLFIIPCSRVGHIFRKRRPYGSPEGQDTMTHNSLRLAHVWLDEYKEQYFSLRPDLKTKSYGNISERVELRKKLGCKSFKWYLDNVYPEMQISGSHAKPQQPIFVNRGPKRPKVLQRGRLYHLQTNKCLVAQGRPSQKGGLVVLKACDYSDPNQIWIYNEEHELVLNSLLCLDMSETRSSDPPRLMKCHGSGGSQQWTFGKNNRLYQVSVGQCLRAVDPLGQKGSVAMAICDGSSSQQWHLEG
UniProt O43524, sequence (O43524 whole entry, looked up): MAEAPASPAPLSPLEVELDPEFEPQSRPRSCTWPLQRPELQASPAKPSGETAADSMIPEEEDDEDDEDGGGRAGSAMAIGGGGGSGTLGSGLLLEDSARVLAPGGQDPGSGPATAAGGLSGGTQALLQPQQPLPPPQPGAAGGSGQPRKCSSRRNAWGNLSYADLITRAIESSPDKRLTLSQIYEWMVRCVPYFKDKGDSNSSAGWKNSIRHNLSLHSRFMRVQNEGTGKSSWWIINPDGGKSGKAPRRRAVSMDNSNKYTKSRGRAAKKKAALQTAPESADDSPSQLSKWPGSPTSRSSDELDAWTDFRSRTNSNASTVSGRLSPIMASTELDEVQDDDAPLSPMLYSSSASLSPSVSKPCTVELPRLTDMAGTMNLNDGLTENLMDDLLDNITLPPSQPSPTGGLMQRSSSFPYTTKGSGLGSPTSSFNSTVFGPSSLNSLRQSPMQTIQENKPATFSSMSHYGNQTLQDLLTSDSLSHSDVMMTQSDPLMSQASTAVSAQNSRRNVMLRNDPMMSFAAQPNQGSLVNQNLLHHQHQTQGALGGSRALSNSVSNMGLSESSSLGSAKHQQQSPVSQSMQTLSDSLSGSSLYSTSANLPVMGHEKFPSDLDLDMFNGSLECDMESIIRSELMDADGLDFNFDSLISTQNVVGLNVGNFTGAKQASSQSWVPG
UniProt P0CL80, sequence (P0CL80 whole entry, looked up): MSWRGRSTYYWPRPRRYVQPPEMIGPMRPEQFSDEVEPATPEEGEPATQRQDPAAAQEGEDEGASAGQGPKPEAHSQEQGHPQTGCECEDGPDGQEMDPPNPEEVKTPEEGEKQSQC
UniProt P07910, sequence (P07910 whole entry, looked up): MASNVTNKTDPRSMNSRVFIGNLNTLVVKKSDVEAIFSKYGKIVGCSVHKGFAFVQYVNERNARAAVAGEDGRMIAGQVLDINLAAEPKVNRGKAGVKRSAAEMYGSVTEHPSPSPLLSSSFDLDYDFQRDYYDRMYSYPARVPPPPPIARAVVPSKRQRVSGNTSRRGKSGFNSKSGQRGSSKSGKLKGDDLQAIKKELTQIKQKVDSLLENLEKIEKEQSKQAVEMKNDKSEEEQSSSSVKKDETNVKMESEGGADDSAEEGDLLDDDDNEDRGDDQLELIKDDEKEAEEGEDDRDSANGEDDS

Target	log2 fold change [1]	log2 fold change (filanesib)	log2 fold change (zotarolimus)	log2 fold change (idasanutlin)	log2 fold change (alisertib)	log2 fold change [2]	log2 fold change (gefitinib)	log2 fold change [3]	log2 fold change (lapatinib)	log2 fold change (pictilisib)	log2 fold change [4]	log2 fold change (crizotinib)	log2 fold change [5]	log2 fold change [6]	log2 fold change (duvelisib)	log2 fold change (gandotinib)	log2 fold change (tozasertib)	log2 fold change [7]	log2 fold change (doramapimod)	log2 fold change (ispinesib)
HNRNPC isoform 2 (UniProt P07910)	0.009	0.39	-0.024	0.796	-0.052	-0.041	0.002	-0.065	-0.026	0.065	-0.176	-0.061	-0.239	0.532	-0.076	0.197	0.05	0.125	0.088	-0.35
HMGN1 (UniProt P05114)	0.01	0.044	-0.034	0.026	-0.04	0.059	-0.07	0.026	-0.09	-0.003	-0.067	0.055	-0.034	0.058	-0.045	0.094	0.015	-0.027	0.013	-0.042
GAGE12F (UniProt P0CL80)	-0.007	0.02	-0.054	0.055	-0.312	-0.02	-0.03	0.123	-0.028	0.108	0.019	0.034	0.092	0.081	0.039	0.072	0.006	0.03	0.043	0.009
GALNT11 (UniProt Q8NCW6)	-0.012	-0.028	-0.019	-0.042	0	0.052	0.013	0.062	-0.011	0.026	0.039	0.04	0.112	0.018	0.039	0.045	0.027	-0.061	0.045	-0.163
FOXO3 (UniProt O43524)	0.027	-0.069	0.083	0.154	0.149	-0.067		-0.068	-0.106	-0.09	-0.028	-0.423 (active)	-0.444	0.013	-0.354	-0.061	-0.095	0.16	0.005	-0.095
GEMIN5 (UniProt Q8TEQ6)	0.017	0.037	0.039	-0.024	-0.041	-0.235 (active)	0.013	-0.035	0.015	-0.021	-0.004	-0.047	0.038	0.02	-0.006	-0.082	0.016	0.055	-0.001	-0.088
HNRNPUL1 (UniProt M0R247)	-0.028	0.029	-0.468	0.277		0.117	0.1		-0.15		-0.057	0.151		0.722	0.673		-0.187	-0.374	-0.014	
GHDC (UniProt Q8N2G8)	-0.026	-0.127	0.021	0.061	-0.057	-0.13	0.037	0.087	0.042	0.042	0.041	-0.02	0.021	-0.074	0.043	0.002	-0.01	-0.039	-0.041	-0.132
